47 compounds from publication PMC4336329 (PLoS ONE, 2015) can be followed below.

Out of some 310,000 compounds screened, about 14,000 (4.5%) showed an effect of 50% or more. Effects have a minus sign here. The sample as a whole holds a higher share of strong results than the screen did.
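Also: peak tail current of the secondary pulse compared with the same well before compound.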

This experiment deals with human ether-à-go-go-related gene (hERG) potassium channel (human, UniProt Q12809). The experiment in a line: primary screen, population patch clamp on CHO cells stably expressing hERG; higher = less effect of the substance.
Sequence of human ether-à-go-go-related gene (hERG) potassium channel (Q12809 whole entry, looked up): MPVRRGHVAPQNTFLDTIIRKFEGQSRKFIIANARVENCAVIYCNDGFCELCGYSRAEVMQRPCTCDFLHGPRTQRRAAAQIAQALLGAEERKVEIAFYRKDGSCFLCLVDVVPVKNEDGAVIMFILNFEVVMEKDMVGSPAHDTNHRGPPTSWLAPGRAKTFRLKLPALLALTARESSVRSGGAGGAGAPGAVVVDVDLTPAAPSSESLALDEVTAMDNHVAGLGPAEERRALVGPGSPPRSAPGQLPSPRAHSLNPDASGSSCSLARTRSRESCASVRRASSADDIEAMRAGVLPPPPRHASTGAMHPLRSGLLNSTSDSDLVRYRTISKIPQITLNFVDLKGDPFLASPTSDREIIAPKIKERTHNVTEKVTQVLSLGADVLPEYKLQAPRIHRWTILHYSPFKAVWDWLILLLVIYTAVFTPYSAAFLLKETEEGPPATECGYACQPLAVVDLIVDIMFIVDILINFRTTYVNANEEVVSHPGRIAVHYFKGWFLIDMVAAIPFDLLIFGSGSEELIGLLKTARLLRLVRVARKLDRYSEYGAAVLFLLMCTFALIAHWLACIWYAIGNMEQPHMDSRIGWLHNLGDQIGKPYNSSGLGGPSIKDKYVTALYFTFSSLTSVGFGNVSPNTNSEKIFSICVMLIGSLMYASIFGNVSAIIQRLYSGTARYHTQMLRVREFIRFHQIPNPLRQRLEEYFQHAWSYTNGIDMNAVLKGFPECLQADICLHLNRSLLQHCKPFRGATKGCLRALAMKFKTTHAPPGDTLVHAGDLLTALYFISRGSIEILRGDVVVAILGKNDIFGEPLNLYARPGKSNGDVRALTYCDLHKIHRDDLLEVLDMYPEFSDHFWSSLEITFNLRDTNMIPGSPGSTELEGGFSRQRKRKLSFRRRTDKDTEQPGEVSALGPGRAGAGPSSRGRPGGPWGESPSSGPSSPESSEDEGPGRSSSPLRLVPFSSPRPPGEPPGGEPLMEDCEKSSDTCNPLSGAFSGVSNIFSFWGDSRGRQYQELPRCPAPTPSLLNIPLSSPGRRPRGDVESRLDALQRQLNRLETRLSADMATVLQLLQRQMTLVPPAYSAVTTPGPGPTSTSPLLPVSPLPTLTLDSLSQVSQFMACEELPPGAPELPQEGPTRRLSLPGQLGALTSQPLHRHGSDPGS
As for `CN1CCN(CC(=O)Nc2ccccc2[N+](=O)[O-])CC1`, the “hERG current change (%, negative = inhibition) at 10uM” value came to -13.2%.

Consider `Cc1cc(C)c2c(-n3cccc3)c(C(=O)NNS(=O)(=O)c3ccc(Cl)cc3)sc2n1`, for which the “hERG current change (%, negative = inhibition) at 10uM” value was found to be 0.175%. For `CCOC(=O)CNC(=O)CSc1nc2cccnc2n1C`, the “hERG current change (%, negative = inhibition) at 10uM” value amounted to 7.54%.

For the compound `Cc1ccc(S(=O)(=O)N(CC(=O)NCc2ccncc2)Cc2ccc(F)cc2)cc1`, the “hERG current change (%, negative = inhibition) at 10uM” value is given as -79.2%. The figure for `Cc1cccc(C)c1NC(=O)c1ccc(-n2cnnn2)cc1` is -44.2%; for `CC1(C)CC(NCCC(c2ccccc2)c2ccco2)CCO1` (centres unmarked) it is -52.5%; for `Cc1cccn2c(=O)c(/C=C(\C#N)C(N)=O)c(N3CCCCCC3)nc12` it is -13.2%. To `Cc1cc(-c2ccccc2)oc(=O)c1NC(=O)c1ccccc1` belongs 3.11%; to `COc1cccc2c3c(c(C)nc12)CCN3c1ccccc1`, -54.6%. For the compound `O=C(Cn1[nH]c(=O)c2ccccc2c1=O)NC1CCN(Cc2ccccc2)CC1`, the “hERG current change (%, negative = inhibition) at 10uM” value came to 0.791%. Take `COC(=O)c1sc(N)c(C(=O)OC)c1CSc1nnnn1C`: the “hERG current change (%, negative = inhibition) at 10uM” value is -12.2%.

With `COc1cc(CNC2CCCCCCC2)c(Br)cc1OCCO.Cl`, the “hERG current change (%, negative = inhibition) at 10uM” value is on record as 7%.

On to `CCOC(=O)C1CN(S(C)(=O)=O)c2cc(CC(=O)OC)ccc2O1` (centres unmarked), for which the “hERG current change (%, negative = inhibition) at 10uM” value was 1.78%. Turning to `OCCC1CN(Cc2ccc3nsnc3c2)CCN1C1CCCC1` (centres unmarked), the “hERG current change (%, negative = inhibition) at 10uM” value was -25%. In the case of `CCOC(=O)N1CCC(n2c(SCC(=O)N3CCC(C)CC3)nc3ccccc3c2=O)CC1`, the “hERG current change (%, negative = inhibition) at 10uM” value worked out at -47.9%. The figure for `CCOc1ccc(C(=O)CC(=O)C(=O)NCCc2ccc(OC)c(OC)c2)cc1` is -10%.

For `FC(F)(F)c1cc(-c2ccco2)nc(N2CCN(c3ccccc3)CC2)n1`, the “hERG current change (%, negative = inhibition) at 10uM” value came out at 1.67%. The figure for `Cc1c(C=C2C(=O)N(C)C(=S)N(C)C2=O)c2ccccc2n1CC(=O)NCC1CCCO1` (centres unmarked) is 4.95%.

Consider `OC(CNCc1ccccn1)c1ccccc1` (centres unmarked), for which the “hERG current change (%, negative = inhibition) at 10uM” value stood at -3.94%. Consider `CCCCn1c(=NC(=O)c2cccnc2)c(C#N)cc2c(=O)n3cccc(C)c3nc21`, for which the “hERG current change (%, negative = inhibition) at 10uM” value is given as -10.6%. With `O=C(Nc1cccc(Cl)c1N1CCOCC1)c1ccc(Br)o1`, the “hERG current change (%, negative = inhibition) at 10uM” value turned out to be 6.64%.

Turning to `COc1ccc(C(=O)N2CCN(c3ccccn3)CC2)cc1[N+](=O)[O-]`, the “hERG current change (%, negative = inhibition) at 10uM” value is -14.9%. The figure for `COC(=O)C1=C(C(=O)OC)[C@@H]2N(C)c3ccccc3[C@@]23C[C@@H](C(=O)OC)N(C(=O)c2ccco2)C3=N1` is -13.9%; for `Cc1ccc(OCc2cc(C(=O)N3CCC(Oc4cccnc4)CC3)no2)cc1C` it is -56.7%.

For the compound `CC(C)CCN1CCN(C2CCN(c3ccccc3)CC2)CC1CCO` (centres unmarked), the “hERG current change (%, negative = inhibition) at 10uM” value is recorded as -60.9%.

Consider `CC(C)(C)c1ccc(OCCN2CCCC2)cc1`, for which the “hERG current change (%, negative = inhibition) at 10uM” value was determined as -20.6%. For `Cc1cc(-c2ccccc2)nc(N/N=C/c2ccco2)n1`, the “hERG current change (%, negative = inhibition) at 10uM” value is on record as -0.804%. As for `COc1cc(NC(=O)CSc2nnc3n2C(C)(C)Cc2ccccc2-3)cc(OC)c1`, the “hERG current change (%, negative = inhibition) at 10uM” value is on record as 10%.

Regarding `O=C(CN1CCCCCC1)Nc1ccccc1Cl`, the “hERG current change (%, negative = inhibition) at 10uM” value is 6.75%.

Consider `Cn1c2c(c(=O)n(C)c1=O)C(c1cc3c(cc1Br)OCO3)CC(=O)N2` (centres unmarked), for which the “hERG current change (%, negative = inhibition) at 10uM” value was 3.46%. Regarding `COc1cccc(C(=O)NNC(=O)c2ccc3ccccc3c2O)c1`, the “hERG current change (%, negative = inhibition) at 10uM” value is listed as 7.66%.

In the case of `O=c1[nH]c(=O)n(Cc2ccco2)c(O)c1C=NCCCn1ccnc1`, the “hERG current change (%, negative = inhibition) at 10uM” value is 16.3%. For the compound `COc1cc(CN2CCC(CO)(CCOc3ccccc3)CC2)cc(OC)c1`, the “hERG current change (%, negative = inhibition) at 10uM” value was -67.3%. To `CCCN(Cc1nc(-c2ccc(Cl)cc2)no1)CC1CCCO1` (centres unmarked) belongs -8.15%; to `CCNCCOC(c1ccccc1)c1ccccc1.Cl`, -31.8%; to `O=C(Nc1ccccc1C(F)(F)F)N1CCN(c2ccc3nnc(-c4ccc(F)cc4)n3n2)CC1`, -65.9%. In the case of `Cc1ccc(CSCCNC(=O)c2ccccc2)cc1`, the “hERG current change (%, negative = inhibition) at 10uM” value is -13.6%. For the compound `CC(=O)c1cc(C(=O)NC2CCCc3c2cnn3-c2cc(C)cc(C)c2)[nH]n1` (centres unmarked), the “hERG current change (%, negative = inhibition) at 10uM” value stood at -23%. In the case of `Cc1ccc(Cl)cc1NC(=S)N(CCN(C)C)Cc1cccs1`, the “hERG current change (%, negative = inhibition) at 10uM” value stood at -0.292%.

As for `O=C(/C=C/c1ccccc1Cl)N(Cc1ccc(Cl)cc1)C1CCS(=O)(=O)C1` (centres unmarked), the “hERG current change (%, negative = inhibition) at 10uM” value is on record as 1.48%.

`CCOC(=O)c1c(C)[nH]c(C)c1S(=O)(=O)N1CCCCC1`: the “hERG current change (%, negative = inhibition) at 10uM” value was 15.9%. Consider `Cc1ccc(C)c(NC(=O)c2ccc3c(=O)n4c(nc3c2)CCC4)c1`, for which the “hERG current change (%, negative = inhibition) at 10uM” value was -25.9%. As for `NC(=O)COC(=O)CSc1cccc2cccc(Cl)c12`, the “hERG current change (%, negative = inhibition) at 10uM” value came out at 14.8%. To `COc1ccc(Cl)cc1NC(=O)CN(C)C(=O)c1ccc2n[nH]nc2c1` belongs -13.8%; to `COc1cccc(/C=C(/C#N)c2ccc(F)cc2)c1OCc1cccc(C(=O)O)c1`, 11.4%. For the compound `O=C(N/N=C/c1ccc(O)cc1)NC12CC3CC(CC(C3)C1)C2`, the “hERG current change (%, negative = inhibition) at 10uM” value is recorded as -55.7%. To `NC(=O)CSc1ncc(-c2ccc([N+](=O)[O-])cc2)[nH]1` belongs -14.6%.
